Compounds with a hit are over-represented: about 3% of the library has one in this group of screens.
TNF death inh = inhibitors of TNF-alpha triggered necroptosis, primary screen, cell-based, Jurkat FADD-/-, single concentration; 220,000 compounds, 0.068% hits; Jurkat FADD-/- TNF necroptosis rescue, ATP luminescence, 24 h; 0 = TNF only, 100 = no-TNF cells; activation (protection from cell death), % at 10 µM;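 active = activation, meaning protection from cell death, of at least 50% relative to plate controls; inactive = activation below 50%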;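 note: necroptosis triggered by 40 ng/mL TNF-alpha added together with compound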
Efa HMGR inh = inhibitors of E. faecalis class II HMGR, primary screen, biochemical, Enterococcus faecalis; HMG-CoA reductase (Enterococcus faecalis, mvaE); purified E. faecalis HMGR, NADPH absorbance 340 nm kinetic; AID 1066, 2008; inhibition, % at 10 µM; 190,000 compounds, 0.41% hits;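 active = inhibition above a set limit, the median over all tested compounds plus 3 SD, cut at about 9.5% in these data; inconclusive = no clear call, values can overlap the other calls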;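 note: enzyme runs in reverse so mevalonate oxidation gives rising NADPH absorbance; 0% = complete reaction with DMSO and 100% = background rate lacking mevalonate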
ROMK mod = ROMK potassium channel modulators, primary screen, cell-based, thallium flux, MLSMR library; 130,000 compounds, 2% hits; B-score at 10 µM; ATP-sensitive inward rectifier potassium channel 1 (Homo sapiens), P48048; Tet-inducible ROMK, thallium flux fluorescence; actives lie on both sides;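 active = signal ratio slope over the read window, or its plate-corrected B-score, at least 3 SD from the plate mean, either direction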;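 note: B-score of the F/F0 ratio slope over 7 to 12 s after thallium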
14-3-3 Bad inh = inhibitors of 14-3-3 zeta/Bad binding, primary screen, biochemical, TR-FRET, bovine 14-3-3 zeta | 14-3-3 protein zeta/delta (Bos taurus), P63103 | TR-FRET 14-3-3zeta/Dy647-pBad peptide displacement, 1 h | inhibition, % at 21.7 µM | 220,000 compounds, 0.71% hits | AID 781, 2007;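 active = inhibition above about 70%, limit read from the data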;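 note: 0% = full 14-3-3 plus peptide FRET controls and 100% = background without 14-3-3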
Target sequence (P63103 whole entry, looked up): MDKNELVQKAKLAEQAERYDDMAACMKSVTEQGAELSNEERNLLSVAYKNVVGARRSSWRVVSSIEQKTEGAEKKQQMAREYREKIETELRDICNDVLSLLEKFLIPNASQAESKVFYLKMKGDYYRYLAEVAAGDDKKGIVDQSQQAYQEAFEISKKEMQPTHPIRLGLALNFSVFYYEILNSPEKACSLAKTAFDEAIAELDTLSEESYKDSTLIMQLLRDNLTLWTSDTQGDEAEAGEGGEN
Calpain2 inh = inhibitors of pig calpain II, primary screen, biochemical, fluorogenic peptide substrate, 1536-well; purified calpain II, 30 min; AID 1236, 2008; 220,000 compounds, 0.37% hits; inhibition, % at 16 µM;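 active = inhibition above about 50%, limit read from the data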
zVAD death inh = inhibitors of zVAD-triggered necroptosis, primary screen, L929 cells; L929 zVAD necroptosis rescue, ATP luminescence, 24 h; with zVAD 60 µM; 220,000 compounds, 0.38% hits; AID 1377, 2008; viability rescue, % at 10 µM;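 active = activation, scaled between plate controls, above about 75%, limit read from the data; inactive = activation under that limit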;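 note: 0% = zVAD with DMSO and 100% = DMSO alone without zVAD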
ROMK retest = ROMK channel modulator hit retest, confirmation, cell-based, thallium flux, duplicate, resupplied hits; normalized thallium flux (F/F0 slope) at 10 µM; 3,000 compounds, 54% hits; shares compounds with ROMK mod; fluorescence ratio; hits give low values;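 active = Flux at 10 µM at least 3 SD below or above vehicle control mean in one or both replicates; inconclusive = no clear call, values can overlap the other calls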
Numbers without * were called inactive; ? = inconclusive; · = not tested or not shown.

SMILES	TNF death inh	Efa HMGR inh	ROMK mod	14-3-3 Bad inh	Calpain2 inh	zVAD death inh	ROMK retest
COCCNC(=S)N1CCc2cc(OC)c(OC)cc2C1c1cccs1 (centres undefined)	2	0	0.73	-8	-9	0	·
O=C(NCCCN1CCN(c2ccccc2F)CC1)Nc1ccccc1[N+](=O)[O-]	1	1	-0.14	-3	-1	0	·
O=c1c2ccccc2ncn1CCCCOc1ccc(Br)cc1	0	-6	0.31	-3	14	2	·
CC12COC3(P(=O)(c4ccccc4)c4ccccc4)CC1CCC23CP(=O)(c1ccccc1)c1ccccc1 (centres undefined)	-1	0	-2.9*	4	-26	-1	0.051*
CCCc1nnc(NC(=O)C(CC)OC(=O)c2cc(C)nc3ccccc23)s1 (centres undefined)	-3	-7	·	-4	-7	0	·
S=c1[nH]nc(-c2n[nH]c3c2CCC3)n1/N=C/C=C/c1ccccc1	0	·	-0.78	15	-31	1	·
CCOC(=O)C(=CNc1ccccc1N1CCOCC1)C(=O)OCC	-1	·	·	-5	23	1	0.064*
CC1=NN(c2ccccc2)C(=O)/C1=C/c1cccs1	0	-4	-3.4*	-5	-2	1	0.048*
C=CCn1c(=S)[nH]c2ccccc2c1=O	0	-2	0.0068	3	4	0	·
CC(C)CNC(=O)NC(=O)COC(=O)Cn1cnc2ccccc2c1=O	0	-1	0.22	5	-6	1	·
CCCCC(=O)Nc1ccc(C(=O)Nc2ccc(OC)cc2[N+](=O)[O-])cc1	5	2	·	0	3	13	0.035*
CN(c1ccccc1C(=O)Nc1cccc([N+](=O)[O-])c1)S(C)(=O)=O	2	-3	1	-21	-17	1	·
COc1cc(CNc2ccc(C)c(C)c2)cc(OC)c1OC	-10	-3	3.4*	59	-15	1	0.093
CCOC(=O)N1CCN(C(=O)c2ccc(NC(=O)CC)cc2)CC1	0	-3	·	2	2	0	·
Cc1ccc(C)c(-n2c3nc(=O)[nH]c(=O)c-3cc3cc([N+](=O)[O-])ccc32)c1	-9	-7	·	-23	-76	-2	0.043*
Cn1c(=O)c2c(nc(Br)n2CCCc2ccccc2)n(C)c1=O	0	-5	-4.1*	1	13	1	0.063*
c1ccc(Cn2c(-c3cncs3)nc3ccccc32)cc1	-1	-6	-2.5*	4	12	-1	0.06*
CCOC(=O)C1=C(c2ccccc2)Nc2ncnn2C1c1ccc(C(=O)O)cc1 (centres undefined)	2	·	·	3	14	0	·
COc1ccc(C(CNC(=O)c2cncc(Br)c2)N(C)C)cc1 (centres undefined)	0	1	1.1	-23	-3	1	·
O=C(CCn1c2c(c3ccccc31)CCCC2)NNC(=O)c1ccccc1[N+](=O)[O-]	2	3	·	-10	1	1	·
CNC(=O)c1nnsc1S(=O)(=O)c1ccc(Cl)cc1	-19	0	-5.6*	-9	11	-1	0.053*
COc1ccc(C(=O)NCC(=O)OCC(=O)c2ccc3c(c2)NC(=O)CO3)cc1	-1	0	0.4	-4	-15	2	·
C=CC[N+](C)(C)CCCNC(=O)/C=N/O	0	-8	1.1	28	30	0	·
CCOC(=O)c1ccccc1NC(=S)N1CC(C)CC(C)C1 (centres undefined)	1	-5	·	-9	20	0	0.064*
COC(=O)N/N=C/c1cc(N=Nc2ccccc2Cl)ccc1O	-14	·	·	16	4	0	·
SMILES	TNF death inh	Efa HMGR inh	ROMK mod	14-3-3 Bad inh	Calpain2 inh	zVAD death inh	ROMK retest
CC(CSc1nc2ccccc2s1)Cn1c(N2CCCC2)nc2c1c(=O)[nH]c(=O)n2C (centres undefined)	-7	-2	-3.1*	-9	24	-1	0.06*
COc1ccc(CN2CCOCCOCCN(Cc3ccc(OC)cc3)CCOCCOCC2)cc1	10	·	0.091	0	-2	0	·
O=C(NCC(c1ccco1)N1CCCCC1)c1ccc(OCc2ccccc2)cc1 (centres undefined)	0	2	-3.2*	-6	44	1	0.07
CC(=O)c1ccc(NC(=O)Cn2c3ccccc3c3nc(=O)cc(C)n32)cc1	4	·	·	0	-8	1	0.086
O=C1c2cccc3c(N4CCCCC4)ccc(c23)C(=O)N1c1cccc(O)c1	-3	-2	-3.6*	-6	-13	-1	?
COc1ccccc1-c1nc2ccccc2nc1-c1ccccc1OC	1	-1	-0.68	8	10	-1	·
CC1(C)Cc2c(sc3nc(SCC(=O)NCc4ccco4)n(-c4ccccc4)c(=O)c23)CS1	3	-5	1	-4	-51	1	0.055*
Cc1cn2c(N)c(C=C3C=C(Cl)C(=O)C(Cl)=C3)c(=O)nc2s1	1	1	-6.1*	-5	-3	1	0.025*
CC(C)CC(C(=O)NC1CCCC1)N(Cc1ccc2c(c1)OCO2)C(=O)c1snc(C(N)=O)c1N (centres undefined)	-1	1	-0.68	4	-33	-2	·
CCN1C(=O)/C(=C/C=C2/CCCN2C)OC1=S	0	-6	-4.9*	-11	-35	24	0.064*
O=C(CCC1CCCCC1)Nc1cccnc1	3	1	0.13	-1	-17	1	·
N#CC1=C(N)N(c2ccccc2)C(c2ccccc2)C1(C#N)C#N (centres undefined)	-7	0	-3*	·	·	-1	0.055*
CCCC(=O)OCCNc1cc(Sc2nccn2C)c2nonc2c1[N+](=O)[O-]	-9	-5	-4.7*	-7	-5	0	0.051*

Screens as filed in PubChem BioAssay.
